TWEAK Fn14 block = TWEAK-Fn14 signaling inhibition. TWEAK-stimulated Fn14 reporter cells, luciferase luminescence, 8 h. AID 1159606. actives 2% (n = 360,000). inhibition, % at 10 µM; in the data active means inhibition above about 50%
LGR2 antag = Drosophila LGR2 receptor signaling inhibition. HEK293 LGR2, CRE-luciferase, bursicon-stimulated, 4 h. inhibition, % at 9.99 µM. actives 0.35% (n = 380,000);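 active means drop in luminescence signal, shown as inhibition above about 50% in the replicate tests, limit read from the data, passing the limit was not always enough; inconclusive means probably only some replicates passing the limit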;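 further: agonist challenge used bursicon conditioned medium at about half maximal strength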
TROY signal inh = TROY signaling inhibition; actives 0.98% (n = 360,000); inhibition, % at 10 µM; Q293 LMP1-TROYcd NF-kB luciferase reporter, 4 h;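 active means compounds whose plate-normalised and pattern-corrected inhibition of the luciferase reporter signal at the single screening dose is 50% or more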
HSF1 inh = HSF1 inhibition; NIH3T3-HGL HSE-luciferase, MG132-induced, luminescence 8 h; stronger effect = lower value; activity change, negative = inhibition, % at 7.5 µM (by protocol); actives 0.77% (n = 300,000);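 active means more than half of replicate wells show activity change below -50%, luminescence cut by over half; inconclusive means some wells, but at most half, below -50%; inactive means no replicate well below -50%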;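 further: luciferase reports HSF-1 transcriptional activity via heat shock element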
HSF1 activator = increases HSF-1 driven luciferase reporter signal | NIH3T3-HGL HSF-1 luciferase reporter, MG132, 8 h; 100% = twice DMSO control signal | activation, % at 9 µM | actives 1.7% (n = 300,000) | AID 504408;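 active means mean replicate activation of at least 50% with a set share of replicates each reaching 50%; inconclusive means only one of those two conditions met; inactive means mean below 50% and too few replicates reaching it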
LMP1 NFkB inh = reduces LMP1-driven NF-kappaB luciferase signal; LMP1-induced NF-kappaB luciferase reporter cells, luminescence; inhibition, % at 12.5 µM; actives 0.69% (n = 350,000); AID 504558; in the data active means inhibition above about 41%; inconclusive means no clear call, values can overlap the other calls
Numbers stand for hits; 0 = inactive; ? = inconclusive; - = not tested or not shown. Compounds with a hit are over-represented: about 3.6% of the library has one in this group of screens.

SMILES	TWEAK Fn14 block	LGR2 antag	TROY signal inh	HSF1 inh	HSF1 activator	LMP1 NFkB inh
COc1ccc(OCC(=O)NC(=S)N2CCCc3ccccc32)cc1	55	0	0	0	0	0
CCOC(=O)N/N=C/c1c(C)nn(-c2cccc(C(F)(F)F)c2)c1Cl	0	0	0	0	0	0
C/C(=C\c1cccc(Cl)c1Cl)C(=O)c1c(C)cc(C)[nH]c1=O	72	0	0	0	0	0
Cc1cccc(Cn2ncc(Cl)c(Cl)c2=O)c1	0	99	0	0	0	0
COc1ccc(C(=O)c2coc3ccc(O)cc23)cc1	56	0	0	0	0	0
CN(C)/C=N/C(=S)Nc1ccc(Cl)c(Cl)c1	0	0	0	0	0	0
O=C(Nc1ccc2c(c1)OCCO2)C(c1ccnc2ccccc12)N1CCN(c2ccc(C(F)(F)F)cn2)CC1 (stereo unspecified)	89	0	69	-	-	-
C[C@H]1CCCCO[C@@H](CN(C)CC2CC2)[C@@H](C)CN([C@@H](C)CO)C(=O)c2cc(NC(=O)Nc3ccc(F)cc3)ccc2O1	-	0	-	-	-	-
C[C@H](CO)N1C[C@H](C)[C@@H](CN(C)Cc2ccc(C(=O)O)cc2)Oc2ccc(NS(=O)(=O)c3ccccc3)cc2CC1=O	-	0	-	-	-	-
CN1CCN(C(=O)CN2C(=O)COc3ccc(S(=O)(=O)N4CCOCC4)cc32)CC1	0	0	0	0	0	0
C[C@@H]1CN([C@H](C)CO)C(=O)Cc2cc(NC(=O)Nc3ccc(F)cc3)ccc2O[C@H]1CN(C)S(=O)(=O)c1cn(C)cn1	-	0	-	-	-	-
C[C@H](CO)N1C[C@H](C)[C@H](CN(C)S(=O)(=O)c2ccc(Cl)cc2)Oc2ccc(NC(=O)CCCCCC(=O)Nc3ccccc3N)cc2CC1=O	-	0	-	-	-	-
C#CCOCCOCCOCCNc1nc(N2CCN(C(=O)CCCCCCCCCCNC(=O)[C@H](CCCCN)n3cc(C[C@@H](C)CC)nn3)CC2)nc(N2CCN(C(=O)CCCCCCCCCCNC(=O)[C@H](CCCCN)n3cc(C[C@@H](C)CC)nn3)CC2)n1	51	-	65	0	0	0
CCc1nn(CC(=O)N2CCC(C(N)=O)CC2)c(=O)c2cc3occc3n12	0	0	0	-67	0	0
C[C@@H]1CCCCO[C@H](CN(C)S(=O)(=O)c2ccc(Cl)cc2)[C@H](C)CN([C@H](C)CO)C(=O)c2cc(NC(=O)c3ccncc3)ccc2O1	-	0	-	-	-	-
CN(C)c1ccc(/C=C/c2nc3ccccc3c(=O)[nH]2)cc1	87.7	90.7	69.7	0	0	48.1
Cc1c(C)n(CC(O)CN2CCCCC2)c2ccccc12 (stereo unspecified)	0	-	0	0	0	0
Cc1ccn2c(Nc3ccccc3C)c(-c3ccccn3)nc2c1	0	0	0	0	0	0
O=C(NCc1ccccn1)Nc1cccc(Cl)c1	0	0	0	0	55.6	0
CO[C@H]1CN(C)C(=O)c2ccc(NS(=O)(=O)CC(F)(F)F)cc2OC[C@H](C)N(C)C[C@@H]1C	-	0	-	-	-	-
Fc1ccc(-n2nnnc2-c2cnc(-c3cccs3)nc2C(F)(F)F)cc1	102.1	-	58.8	0	0	0
CNC(=S)N/N=C1\C(=O)c2cccc3cccc1c23	97	-	0	0	0	0
COc1ccc(/C(N)=N/OC(=O)N2CCOCC2)cc1	0	0	0	0	0	90
Cc1nccc(-c2sc(-c3cccs3)nc2C)n1	0	0	59	0	0	0
COC(=O)C[C@@H]1CC[C@H]2[C@H](COc3ccc(NC(=O)c4ccccc4OC)cc3C(=O)N2C)O1	-	0	-	-	-	-
SMILES	TWEAK Fn14 block	LGR2 antag	TROY signal inh	HSF1 inh	HSF1 activator	LMP1 NFkB inh
Cc1ccccc1S(=O)(=O)NCC[C@H]1CC[C@@H](NC(=O)C2CCC2)[C@H](CO)O1	-	0	-	-	-	-
Cc1cccnc1NC(=S)NC(=O)/C=C/c1ccccc1	0	0	0	0	56	0
COc1ccc(S(=O)(=O)N[C@H]2C=C[C@@H](CC(=O)N3CCN(c4ccccc4)CC3)O[C@@H]2CO)cc1	-	0	-	-	-	-
Cc1ccc(C(=O)c2cccc(N)c2)cc1C	52	0	0	0	0	0
O=C(Nc1ccc(Nc2ccccc2)cc1)c1ccco1	0	-	0	0	67	0
O=C(Nc1cccc([N+](=O)[O-])c1)c1[nH]ncc1Cl	0	0	0	0	52	0
C[C@@H]1CN([C@H](C)CO)S(=O)(=O)c2ccc(C#Cc3ccccc3F)cc2O[C@@H]1CN(C)C(=O)Cc1ccccc1	50	0	0	-	-	0
CCNC(=O)C[C@H]1CC[C@H]2[C@@H](COC[C@@H](O)CN2C(=O)Nc2c(C)noc2C)O1	-	0	-	-	-	-
O=C(NCc1ccncc1)C1CCN(S(=O)(=O)c2cccc(C(F)(F)F)c2)CC1	0	0	0	-53	0	0
Cc1ccnc(NC(=S)NC(=O)/C=C/c2ccccc2)c1	0	0	0	0	0	0
O=C(N/N=C/c1cc(Br)ccc1O)c1ccccc1Cl	0	0	0	0	0	51.4
COc1ccc(-c2ccc3c(c2)[C@H]2[C@H](CCN2S(=O)(=O)c2ccccc2C)[C@H](CO)N3)cc1	-	0	-	-	-	-
Cc1nc(Nc2nc3ccccc3o2)nc(C)c1C(=O)Nc1ccc(F)cc1	0	0	0	0	0	0
COc1cccc(/C=C(\C#N)c2nc3ccc(C)cc3[nH]2)c1OCC(=O)O	0	0	0	0	0	0
CC(C)c1[nH]nc2c1C(c1cccnc1)C(C#N)=C(N)O2 (stereo unspecified)	60	-	0	0	0	0
CCC(C)[C@H]1CNC(=O)C(=O)N1CCc1cccc2ccccc12 (stereo partly specified)	0	0	0	-	-	-
Cc1noc(C)c1NC(=O)Nc1cccc2c1O[C@@H](CN(C)S(=O)(=O)c1ccccc1)[C@H](C)CN([C@@H](C)CO)C2=O	-	0	-	-	-	-
O=S(=O)(N1CCCCC1)n1nnc2ccccc21	0	0	0	-52.6	0	0
OC[C@@H]1[C@@H](c2ccc(Cl)cc2)C(c2ccccc2)=NN1c1ccccc1	0	0	0	-	-	0
CCOC(=O)c1cnc(Nc2nc3ccccc3o2)nc1CSc1nnc(C)s1	0	-	0	0	0	0
CCn1c(O)c(N=Nc2ccc3ccccc3n2)c2ccccc21	0	0	0	0	0	0
COc1ccc(OC)c(C(=O)C(=O)c2cc(OC)ccc2OC)c1	0	0	0	-	-	0
O=C(CCN1CCc2ccccc2C(c2ccccc2)C1)c1ccc2c(c1)OCCO2 (stereo unspecified)	0	-	0	0	87.5	0
COc1ccc(Cc2nnc(N/N=C/c3ccc(O)cc3)[nH]c2=O)cc1OC	0	0	0	0	0	60.5
Cc1cc(N(C)C)ccc1N=Nc1ccc2ncccc2c1	0	0	0	0	0	0
O=C(O)CSCC(=O)Nc1ccc(-c2nc3ccccc3s2)cc1	71	0	0	0	0	0

Compound activity deposited in PubChem by several laboratories.
